Measurements taken from PubChem BioAssay (NCI).
The panel holds about 83,000 compounds, 20% with a hit somewhere; the sample as a whole holds those more often.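 Note: values are percent growth. 100 is the growth of untreated cells, values between 100 and 0 indicate rising inhibition; between -100 and 0 indicates cell death.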 A number with no mark means an inactive call. The source made the active and inactive calls. The calls were made as follows: active = growth percent below 10; inactive = the rest.

What was measured:
Assay in all cases: NCI-60 one-dose screen, 48 h (100 = growth as untreated, 0 = no growth, -100 = all killed)
Details in all cases: 10 µM unless noted
SK-MEL-2 melanoma = system: SK-MEL-2 melanoma
EKVX NSCLC = system: EKVX NSCLC
SN12C renal = system: SN12C renal
UO-31 renal = system: UO-31 renal
TK-10 renal = system: TK-10 renal
ACHN renal = system: ACHN renal
CAKI-1 renal = system: CAKI-1 renal
A498 renal = system: A498 renal
CCRF-CEM leukemia = system: CCRF-CEM leukemia
MOLT-4 leukemia = system: MOLT-4 leukemia
SR leukemia = system: SR leukemia
RPMI-8226 leukemia = system: RPMI-8226 leukemia
OVCAR-8 ovarian = system: OVCAR-8 ovarian
OVCAR-5 ovarian = system: OVCAR-5 ovarian
OVCAR-4 ovarian = system: OVCAR-4 ovarian
SK-OV-3 ovarian = system: SK-OV-3 ovarian
IGROV1 ovarian = system: IGROV1 ovarian
OVCAR-3 ovarian = system: OVCAR-3 ovarian
HS 578T breast = system: HS 578T breast
NCI/ADR-RES ovarian = system: NCI/ADR-RES ovarian

| SMILES | growth (SK-MEL-2 melanoma) [%] | growth (EKVX NSCLC) [%] | growth (SN12C renal) | growth (UO-31 renal) [%] | growth (TK-10 renal) [%] | growth (ACHN renal) [%] | growth (CAKI-1 renal) [%] | growth (A498 renal) | growth (CCRF-CEM leukemia) | growth (MOLT-4 leukemia) | growth (SR leukemia) | growth (RPMI-8226 leukemia) | growth (OVCAR-8 ovarian) [%] | growth (OVCAR-5 ovarian) [%] | growth (OVCAR-4 ovarian) [%] | growth (SK-OV-3 ovarian) [%] | growth (IGROV1 ovarian) [%] | growth (OVCAR-3 ovarian) | growth (HS 578T breast) | growth (NCI/ADR-RES ovarian) |
| --- | --- | --- | --- | --- | --- | --- | --- | --- | --- | --- | --- | --- | --- | --- | --- | --- | --- | --- | --- | --- |
| COc1ccc(-c2nc(N/N=C/c3c[nH]c4ccccc34)nc(N3CCOCC3)c2C#N)cc1 | 97.8 | 99.8 | 92.2% | 63.7 | 104 | 76.1 | 98 | 51.2% | 56.9% | 55.6% | -2.03% (active) | 71.9% | 92.5 | 125 | 105 | 115 | 80.9 | 90.4% | 93.4% | 96.5% |
| COc1ccc(C(=O)c2cc3c(N)c(C(=O)Nc4cccc(OC)c4)sc3nc2C)cc1 | 27.9 | 35.3 | 28.1% | 49.3 | 57.1 | 41.2 | 45.8 | -1.41% (active) | 7.12% (active) | 15.8% | -2.44% (active) | 15.2% | 15 | 46.8 | 49.5 | 36.5 | 37.6 | 1.93% (active) | 24.6% | 4.09% (active) |
| COc1ccc(C(O)c2cc3c(N)c(C(=O)Nc4ccc(Cl)cc4)sc3nc2C)cc1 (stereo not given) | 37.1 | 37 | 34.6% | 37 | 42.4 | 35.6 | 25.2 | -5.66% (active) | 8.15% (active) | 15.5% | -9.53% (active) | 5.22% (active) | 30.6 | 46.8 | 38.4 | 32.1 | 33 | -35.7% (active) | 7.82% (active) | 16% |
| Cc1ccc(-c2c(Br)c(OC(=O)CO[C@@H]3C[C@H](C)CC[C@H]3C(C)C)c(-c3ccc(C)cc3C)c(Br)c2OC(=O)CO[C@H]2C[C@@H](C)CC[C@@H]2C(C)C)c(C)c1 | 90.2 | 101 | 98.9% | 87 | 92.8 | 104 | 97 | 96.1% | 90% | 97.6% | 104% | 94.3% | 89.6 | – | 106 | 94.9 | 108 | 110% | 98.9% | 101% |
| CCOC(=O)C1CC(=O)c2cc(OC)c(OC)cc2C1 (stereo not given) | 107 | 114 | 100% | 93.6 | 126 | 107 | 120 | 129% | 84.6% | 94.3% | 89.6% | 82.3% | 103 | 101 | 96.8 | 106 | – | 110% | 112% | 98.5% |
| Fc1ccccc1CSc1ncnc2nc[nH]c12 | 86.6 | 113 | 101% | 94.9 | 142 | 107 | 103 | 112% | 117% | 92.3% | 105% | 95.1% | 80.5 | 110 | 113 | – | – | 118% | 111% | 114% |
| COc1ccccc1-c1c(-c2ccc(Cl)cc2)c2cc3c(cc2[nH]c1=O)OCCO3 | 80.5 | 53.6 | 85.4% | 61.9 | 86 | 70.5 | 54.9 | 86.8% | 41.7% | 3.15% (active) | 45.8% | -57.2% (active) | 68.5 | 91.1 | 68.5 | 101 | 77 | 64.5% | – | 72.3% |
| Cc1ccc(/C=C/C(=O)c2ccc(N)cc2)c(C)c1 | 99 | 109 | 4.51% (active) | 11.7 | 106 | 39.3 | 84.1 | 97.3% | -45.3% (active) | -41.1% (active) | -45.1% (active) | 33% | 17.3 | 103 | 73 | 122 | 12 | 21.7% | 100% | 62.2% |
